Inconclusive results are not listed. The source made the active and inactive calls. Calls follow the shape of the dose curve; as a rule, active = well fitted curve in the direction sought with a large enough effect; inconclusive = small, poorly fitted or top-dose-only effect, or another doubt; inactive = no such curve, though single readings can be large; an effect the other way counts as inactive or inconclusive.
How the values were obtained:
[1] = Primary redox qHTS assay for identification of artifact compounds. (AID 1845223)
Summary of the method: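 Amplex Red (25 uM) and HRP (250 mU/mL) in HBSS, with compounds for 15 min, then 250 uM DTT for 30 min, room temperature, dark. Fluorescence 525/598 nm read; normalized to DMSO and 10 uM DA3003; Hill fit.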

[2] = Quantitative High-Throughput drug screen in 47 multiple myeloma cell lines against the NCATS MIPE library collection: FR4_PLB cell viability assay (AID 1918924; also: nearly all actives have a fitted effect of over 35% in size)
Summary of the method: (§1)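 Luminescent ATP measurement with CellTiter-Glo gives viability, scaled between DMSO-only wells (100%) and media-only wells (0%). Cells, 500 per well, faced library compounds for 48 hours at 37C.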

[3] = Quantitative High-Throughput drug screen in 47 multiple myeloma cell lines against the NCATS MIPE library collection: Delta47_JCRB cell viability assay (AID 1918925; also: nearly all actives have a fitted effect of over 45% in size)
Summary of the method: (§2)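 Myeloma cell lines, 500 cells per well, exposed to MIPE 4.0 library compounds for 48 h at 37C, 5% CO2. Viability from ATP by CellTiter-Glo luminescence; normalised to DMSO (100%) and media-only (0%) wells.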

[4] = Quantitative High-Throughput drug screen in 47 multiple myeloma cell lines against the NCATS MIPE library collection: EJM_DSMZ cell viability assay (AID 1918926; also: nearly all actives have a fitted effect of over 30% in size)
Summary of the method: as §2

[5] = Quantitative High-Throughput drug screen in 47 multiple myeloma cell lines against the NCATS MIPE library collection: ARP1_JJKsccF8 cell viability assay (AID 1918928; also: nearly all actives have a fitted effect of over 40% in size)
Summary of the method: (§3)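 Here, 48 h treatment with MIPE 4.0 agents at 37 °C preceded an ATP luminescence read. Plating density was 500 cells per well.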

[6] = Quantitative High-Throughput drug screen in 47 multiple myeloma cell lines against the NCATS MIPE library collection: ARD_JJKsccE7 cell viability assay (AID 1918929)
Summary of the method: as §2

[7] = Quantitative High-Throughput drug screen in 47 multiple myeloma cell lines against the NCATS MIPE library collection: Karpas417_ECACC cell viability assay (AID 1918961); conditions: Karpas417 myeloma viability, CellTiter-Glo ATP luminescence, 48 h; viability (% of DMSO): at 45.8 µM (top of the series)
Summary of the method: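 Steps: seed 500 cells per well; pin-transfer MIPE 4.0 library; incubate 48 h at 37C, 5% CO2, humidified; add CellTiter-Glo, 5 min room temperature; read luminescence.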

[8] = Quantitative High-Throughput drug screen in 47 multiple myeloma cell lines against the NCATS MIPE library collection: AMO1_DSMZ cell viability assay (AID 1918927; also: nearly all actives have a fitted effect of over 30% in size)
Summary of the method: as §2

[9] = Quantitative High-Throughput drug screen in 47 multiple myeloma cell lines against the NCATS MIPE library collection: Karpas620_DSMZ cell viability assay (AID 1918959); also: nearly all actives have a fitted effect of over 30% in size
Summary of the method: as §1

[10] = Quantitative High-Throughput drug screen in 47 multiple myeloma cell lines against the NCATS MIPE library collection: KMM1_JCRB cell viability assay (AID 1918960); also: nearly all actives have a fitted effect of over 30% in size
Summary of the method: as §3
Potency is read from the fitted curve at half-maximal effect.

| SMILES | Potency [1] | Potency [2] | Potency [3] | Potency [4] | Potency [5] | Potency [6] | Potency [7] | Potency [8] | Potency [9] | Potency [10] |
| --- | --- | --- | --- | --- | --- | --- | --- | --- | --- | --- |
| Nc1nc(NCCNc2ncc(-n3ccnc3)c(-c3ccc(Cl)cc3Cl)n2)ccc1[N+](=O)[O-] | inactive | 13.2 µM (active) | 1.48 µM (active) | 16.6 µM (active) | 11.8 µM (active) | 6.62 µM (active) | inactive | – | – | – |
| Cc1c(CN2CCN(S(C)(=O)=O)CC2)sc2c(N3CCOCC3)nc(-c3cnc(N)nc3)nc12 | inactive | 0.105 µM (active) | 0.0105 µM (active) | 0.105 µM (active) | 0.0083 µM (active) | – | – | 0.0935 µM (active) | 0.0662 µM (active) | – |
| COc1cc2c(Oc3ccc(NC(=O)C4(C(=O)Nc5ccc(F)cc5)CC4)cc3F)ccnc2cc1OCCCN1CCOCC1 | inactive | 14.8 µM (active) | 0.418 µM (active) | 18.7 µM (active) | – | – | 2.35 µM (active) | 5.26 µM (active) | 6.62 µM (active) | 2.96 µM (active) |
| O=C(O)Cn1nnc(-c2cc(N3CCC(Oc4cc(F)ccc4Br)CC3)no2)n1 | inactive | inactive | – | inactive | inactive | – | – | – | inactive | inactive |
| Cc1c(C)n(Cc2ccc(-c3ccccc3C(=O)O)cc2)c2ccc(C(=O)N[C@@H](C)c3ccc([N+](=O)[O-])cc3)cc12 | inactive | inactive | 23.5 µM (active) | – | – | – | 0.0187 µM (active) | 0.118 µM (active) | 0.0935 µM (active) | 0.935 µM (active) |
| CN(C1CCc2c(c3ccccc3n2CC(=O)O)C1)S(=O)(=O)c1ccc(F)cc1 (centres undefined) | inactive | inactive | – | 11.8 µM (active) | – | – | 0.743 µM (active) | 2.64 µM (active) | 2.96 µM (active) | 2.35 µM (active) |
| COc1cc(-c2nn(C3CCC(N4CCN(C(C)=O)CC4)CC3)c3ncnc(N)c23)ccc1NC(=O)c1cc2ccccc2n1C (centres undefined) | inactive | 5.26 µM (active) | – | 20.9 µM (active) | – | 0.372 µM (active) | inactive | 0.59 µM (active) | – | – |
| Cc1coc2c1C(=O)C(=O)c1c-2ccc2c1CCCC2(C)C | 9.47 µM (active) | 20.9 µM (active) | 8.33 µM (active) | – | 16.6 µM (active) | – | – | 0.0209 µM (active) | inactive | – |
| Nc1cccc(-c2cc3c(Oc4cccc(O)c4)ncnc3[nH]2)c1 | inactive | 14.8 µM (active) | – | 16.6 µM (active) | 20.9 µM (active) | inactive | – | – | inactive | – |
| CCCCOc1c(C(=O)c2c(F)cc(C)cc2F)cnc2n[nH]cc12 | inactive | 4.18 µM (active) | 2.64 µM (active) | – | 4.18 µM (active) | – | 2.35 µM (active) | 1.66 µM (active) | 7.43 µM (active) | 2.35 µM (active) |
| Cc1cc(N2CCOCC2)cc2[nH]c(-c3c(NC[C@@H](O)c4cccc(Cl)c4)cc[nH]c3=O)nc12 | inactive | 23.5 µM (active) | – | 0.235 µM (active) | 5.26 µM (active) | – | – | 0.526 µM (active) | 0.418 µM (active) | – |
| CC(C)c1cnn2c(NCc3ccccc3)cc(N[C@@H](CO)[C@H](O)CO)nc12 | inactive | 0.264 µM (active) | – | – | 0.264 µM (active) | 0.148 µM (active) | 0.0833 µM (active) | 0.118 µM (active) | 0.296 µM (active) | 0.166 µM (active) |
| c1ccc2c(CCNc3ccc(Nc4ccncc4)cc3)c[nH]c2c1 | inactive | inactive | – | 14.8 µM (active) | – | – | – | 1.48 µM (active) | – | 2.96 µM (active) |
| COC(=O)Nc1nc2ccc(C(=O)c3ccc(F)cc3)cc2[nH]1 | inactive | 0.264 µM (active) | – | – | 0.418 µM (active) | – | – | 0.296 µM (active) | – | – |
| COc1ccc(F)c(F)c1C(=O)c1cnc(NC2CCN(S(C)(=O)=O)CC2)nc1N | inactive | 2.35 µM (active) | – | 2.35 µM (active) | 2.35 µM (active) | 1.18 µM (active) | 0.743 µM (active) | 0.833 µM (active) | 2.64 µM (active) | 1.87 µM (active) |
| COc1ccc2c(OCc3nnc4ccc(-c5ccccc5)nn34)ccnc2c1 | inactive | inactive | inactive | – | inactive | – | – | inactive | inactive | inactive |
| CN(C)c1nc(Cc2ccc(NC(=O)c3ccc4ccccc4c3)cc2)nc(Cl)c1CC(=O)O | inactive | inactive | inactive | – | inactive | inactive | – | – | – | – |
| CCn1cc(-c2ccnc3[nH]c(-c4cccc(CN(C)C)c4)cc23)c(-c2ccc(NC(=O)N(C)C)cc2)n1 | inactive | 20.9 µM (active) | 3.32 µM (active) | – | 5.9 µM (active) | 8.33 µM (active) | 1.87 µM (active) | 5.26 µM (active) | – | – |
| Cc1c(NC(=O)OC[C@@H]2COCCN2)cn2ncnc(Nc3ccc4c(cnn4Cc4cccc(F)c4)c3)c12 | inactive | 1.32 µM (active) | 0.833 µM (active) | – | – | 11.8 µM (active) | – | 3.32 µM (active) | 18.7 µM (active) | 14.8 µM (active) |
| CC(C)(O)CCc1ccc(OCc2cc(-c3cccc(OC(F)F)c3)c3ncccc3c2)cc1 | inactive | inactive | – | inactive | – | – | – | inactive | inactive | inactive |
| CCCn1c(=O)c2[nH]c(-c3cnn(Cc4cccc(C(F)(F)F)c4)c3)nc2n(CC)c1=O | inactive | 5.9 µM (active) | inactive | – | – | – | – | inactive | inactive | – |
| O=C(O)C1(Cc2cccc(Nc3nccs3)n2)CCC(Oc2cccc(Cl)c2F)CC1 (centres undefined) | inactive | 0.418 µM (active) | 0.166 µM (active) | – | 0.59 µM (active) | – | – | 0.235 µM (active) | 0.0743 µM (active) | – |
| Clc1cccc(-c2nnnn2Cc2cccnc2)c1Cl | inactive | inactive | – | inactive | inactive | inactive | – | inactive | inactive | inactive |
| O=C(Nc1nc2cccc(-c3ccc(CN4CCS(=O)(=O)CC4)cc3)n2n1)C1CC1 | inactive | 9.35 µM (active) | – | 18.7 µM (active) | 20.9 µM (active) | – | 1.66 µM (active) | 5.9 µM (active) | – | 8.33 µM (active) |
| COC(=O)Nc1ccc(-c2nc(N3CCOCC3)c3cnn(C4CCN(Cc5cccnc5)CC4)c3n2)cc1 | inactive | 0.0469 µM (active) | 0.0935 µM (active) | – | 0.0743 µM (active) | – | – | inactive | inactive | – |

Reference: PubChem BioAssay (NCATS)
